An excerpt weighted towards active compounds, which were near 4.8% of everything screened.
SMARCA2 act: SMARCA2 function activation, primary screen. MG213 cells, MMTV-luciferase reporter, dexamethasone, overnight. activation, % at 9.1 µM. 370,000 tested, 1% active. AID 652017; in the data active = activation above about 7.8%;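 also: 0% = vehicle wells and 100% = reference activator wells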
DAX1 inh-1: DAX1 (NR0B1) inhibition, primary screen; 370,000 tested, 1.1% active; inhibition, % at 6.8 µM; HEK293T StAR-luciferase reporter, SF-1/DAX-1 repression relief;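 active = inhibition above the mean over all tested compounds plus 3 SD, cut at about 3.6% in these data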;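 also: 0% = DAX-1 cells with DMSO and 100% = cells lacking DAX-1 with DMSO; higher inhibition means more luminescence from relief of DAX-1 repression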
hcDAF12 agonist: activates DAF-12 receptor from parasite H. contortus; AID 652067; 370,000 tested, 1.4% active; HEK293 hcDAF-12 lit1-tk-luc reporter, luminescence; 0% DMSO, 100% Δ7-dafachronic acid; activation, % at 6.8 µM;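 active = activation above the mean of all tested compounds plus 3 SD, cut at about 5.5% in these data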;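 also: 100% = response to 3 µM Δ7-dafachronic acid high control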
DAX1 inh-2: NR0B1 (DAX1) inhibition. P51843. HEK293 Gal4-DAX1 luciferase reporter, luminescence. inhibition, % at 6.75 µM. 340,000 tested, 0.99% active;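 active = inhibition above the mean over all tested compounds plus 3 SD, cut at about 4.2% in these data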;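 also: 0% = DAX1-transfected cells with DMSO and 100% = empty-vector control cells with DMSO; inhibition shows as a rise in luminescence from relieved DAX1 repression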
Target sequence (P51843 207-470 limits assumed): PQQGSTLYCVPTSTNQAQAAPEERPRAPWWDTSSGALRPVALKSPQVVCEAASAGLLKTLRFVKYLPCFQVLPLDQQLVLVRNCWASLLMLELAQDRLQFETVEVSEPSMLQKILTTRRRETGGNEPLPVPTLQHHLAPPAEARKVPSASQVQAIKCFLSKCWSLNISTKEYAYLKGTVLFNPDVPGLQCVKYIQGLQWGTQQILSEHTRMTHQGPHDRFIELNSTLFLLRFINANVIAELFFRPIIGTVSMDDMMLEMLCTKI
hgDAF12 agonist: agonists of H. glycines DAF-12 nuclear receptor | 370,000 tested, 1.8% active | HEK293 GAL4-hgDAF12 UAS-luciferase reporter, agonist luminescence; normalized to butyrate control | activation, % at 6.8 µM;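 active = activation above a cutoff set at the mean of all screened compounds plus 3 SD, cut at about 10% in these data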;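 also: 0% = DMSO wells and 100% = sodium butyrate wells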
ssDAF12 agonist: activators of S. stercoralis DAF-12 nuclear receptor; HEK293 ssDAF-12/GRIP1 lit1-tk-luc reporter, luminescence; % of 3 µM dafachronic acid response; activation, % at 6.8 µM; 370,000 tested, 1% active; AID 652126;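 active = activation above the mean over all tested compounds plus 3 SD, cut at about 0.9% in these data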;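 also: 0% = DMSO-only wells and 100% = 3 µM delta7-dafachronic acid wells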
DAX1 conf: NR0B1 (human) inhibition, confirmation. shares compounds with DAX1 inh-1. HEK293T StAR-promoter luciferase reporter, SF-1/DAX-1 repression. inhibition, % at 6.8 µM. 2,400 tested, 87% active. AID 652134;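 active = inhibition above the average of every tested compound plus 3 SD, cut at about 3.8% in these data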;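 also: 0% = DAX-1 cells with DMSO and 100% = no DAX-1 control cells with DMSO; active compounds raise luminescence by relieving repression of the StAR reporter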
Target sequence (P51843 whole entry, looked up): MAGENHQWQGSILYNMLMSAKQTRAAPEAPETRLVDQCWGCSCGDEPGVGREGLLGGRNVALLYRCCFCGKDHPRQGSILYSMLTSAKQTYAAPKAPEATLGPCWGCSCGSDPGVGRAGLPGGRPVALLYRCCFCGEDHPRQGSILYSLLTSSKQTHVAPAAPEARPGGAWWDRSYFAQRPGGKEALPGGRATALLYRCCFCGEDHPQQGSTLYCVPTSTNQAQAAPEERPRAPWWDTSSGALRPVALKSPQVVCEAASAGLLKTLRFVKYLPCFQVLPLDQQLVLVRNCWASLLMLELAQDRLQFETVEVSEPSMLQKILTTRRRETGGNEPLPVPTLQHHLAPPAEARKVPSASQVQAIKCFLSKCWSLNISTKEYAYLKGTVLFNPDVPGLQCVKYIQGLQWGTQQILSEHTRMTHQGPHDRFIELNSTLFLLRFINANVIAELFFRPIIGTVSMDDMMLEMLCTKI
SF1 mutant ctr: nonselective inhibitor or artifact in SF-1 mutant DAX1 counter-screen | shares compounds with DAX1 inh-1 | HEK293 StAR-luciferase, SF-1 AF2 mutant, luminescence | inhibition, % at 6.8 µM | 2,400 tested, 78% active | AID 652136;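 active = inhibition above the mean of all tested compounds plus 3 SD, cut at about 3% in these data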;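 also: 0% = DAX-1 transfected cells with DMSO and 100% = cells without DAX-1 with DMSO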
SMARCA2 act conf: confirmation of SMARCA2 (BRM) function activators; AID 652260; MG213 cells, MMTV-luciferase with dexamethasone, luminescence, overnight; MG213 cells expressing E1A, Rb sequestered; DMSO wells 0%, reference activator 100%; 3,500 tested, 30% active; shares compounds with SMARCA2 act; activation, % at 9.1 µM;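 active = activation above its plate's cutoff, the mean activation of tested wells plus 3 SD, cut at about 7.9% in these data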
GAL4-VP16 Luc: GAL4-VP16 reporter activation counter-screen | activation, % at 9.1 µM | HEK293 GAL4-VP16 pG5luc reporter, luciferase luminescence; scaled: DMSO wells 0%, SAHA wells 100% | shares compounds with SMARCA2 act | 3,500 tested, 41% active;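 active = activation above the solvent-only control well mean plus 3 SD, averaged across control plates, cut at about 5.2% in these data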
LXR ag: counter-screen for hcDAF-12 agonists: agonists of human LXR-beta; shares compounds with hcDAF12 agonist; activation, % at 6.8 µM; HEK293 Gal4-LXR tk-luc reporter, luminescence, 24 h; normalized: DMSO 0%, positive control 100%; 3,400 tested, under 10 active; AID 743027;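 active = mean percent activation of the reporter above a cutoff set as the average over tested compounds plus their standard deviation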
hcDAF12 ag: hcDAF-12 agonism, confirmation assay; shares compounds with hcDAF12 agonist; HEK293 hcDAF-12 lit1-tk-luc reporter, luminescence; % of Δ7-dafachronic acid response; activation, % at 6.8 µM; 3,400 tested, 61% active; AID 743032;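 active = mean activation across triplicate tests above the threshold derived from the earlier primary screen, cut at about 5.5% in these data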;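 also: 0% = DMSO only wells and 100% = 3 µM Δ7-dafachronic acid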
hgDAF12 conf: hgDAF-12 agonism, confirmation assay; activation, % at 6.8 µM; shares compounds with hgDAF12 agonist; AID 743050; 3,300 tested, 80% active; HEK293 GAL4-hgDAF12 luciferase reporter, agonist mode; percent of butyrate response;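 active = mean activation over triplicate wells above the hit cutoff derived from the earlier primary screen, cut at about 11% in these data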;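 also: 0% = DMSO low control and 100% = 2 mM sodium butyrate high control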
LXR ag 2: activates human LXR-beta, counter-screen for DAF-12 agonists | shares compounds with hgDAF12 agonist | HEK293 Gal4-LXR luciferase reporter, 24 h | activation, % at 6.8 µM | 3,300 tested, under 10 active;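 active = mean activation of the triplicate above a set limit carried over from the primary screen, none filed active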
Starred values were filed as active, the others as inactive; nt = not tested or not shown.

SMILES	SMARCA2 act	DAX1 inh-1	hcDAF12 agonist	DAX1 inh-2	hgDAF12 agonist	ssDAF12 agonist	DAX1 conf	SF1 mutant ctr	hgDAF12 conf	LXR ag 2	others
COc1cccc(NC(=O)C(=S)NC2CCCCC2)c1	4.6	9.2*	7.2*	1.6	23.1*	0.2	12.3*	7.9*	17.7*	1.0	LXR ag=1.5;hcDAF12 ag=7.2*
COc1cccc(N=c2oc3ccc(OC)cc3cc2-c2nc3ccccc3[nH]2)c1	8.3*	4.7*	15.4*	2.3	16.1*	3.6*	-1.1	-2.0	6.7	0.4	SMARCA2 act conf=3.6;GAL4-VP16 Luc=12.1*;LXR ag=0.1;hcDAF12 ag=6.3*
COc1cccc(-c2cc(C(=O)NC3CCCC3)no2)c1	4.4	5.0*	5.1	1.9	19.9*	0.0	9.9*	5.3*	16.4*	1.0
O=C(CCS(=O)(=O)c1ccccc1)Nc1ccc(-c2nc3ccccc3s2)cc1	0.6	6.1*	9.2*	-1.7	17.9*	1.2*	13.4*	8.9*	14.9*	1.0	LXR ag=1.7;hcDAF12 ag=5.7*
Cc1cccc(C)c1OCc1cc(C(=O)N2CCN(c3ccc(F)cc3)CC2)no1	2.5	5.9*	4.8	1.6	14.1*	0.2	4.5*	3.6*	14.7*	0.6
COc1ccc(/C=C(\C#N)C(=O)OCC(=O)Nc2ccc(-c3nc4ccc(C)cc4s3)cc2)cc1	7.8*	8.3*	8.4*	0.1	20.7*	2.7*	6.7*	3.2*	20.7*	1.0	LXR ag=1.8;hcDAF12 ag=10.2*
CCOc1cc(/C=N/NC(=O)c2ccncc2)ccc1OC(=O)c1ccccc1	-4.3	-1.1	-0.6	0.7	2.9	-0.8	nt	nt	nt	nt
Cc1ccc(NNC(=O)C(=O)N2CCCCC2)cc1	-0.3	1.5	4.4	-1.3	-0.5	-1.6	nt	nt	nt	nt
CCCCSc1cnn(-c2ccccc2)c(=O)c1SCCCC	-5.8	-1.1	-0.4	0.1	-1.3	-1.7	nt	nt	nt	nt
O=C(O)c1ccc(N/N=C/C=C/c2ccccc2)cc1	8.0*	6.3*	4.9	1.4	15.3*	0.6	10.8*	5.8*	15.0*	0.8	SMARCA2 act conf=4.3;GAL4-VP16 Luc=17.0*
O=C(N/N=C/CCc1ccccc1)c1ccc(CN2c3cccc4cccc(c34)S2(=O)=O)cc1	-6.9	-1.6	-4.0	-1.4	-7.7	-2.1	nt	nt	nt	nt
Cc1ccc(S(=O)(=O)n2c(N)nc3ccccc32)cc1	-3.0	-0.3	-1.8	-0.1	-0.3	-0.8	nt	nt	nt	nt
OCCN=c1cc(-c2ccccc2)oc2ccc(Cl)cc12	nt	nt	nt	0.9	nt	nt	nt	nt	nt	nt
O=C1Nc2ccccc2N(C(=O)c2ccc3ccccc3c2)C1c1nc2ccccc2[nH]1 (stereo unspecified)	5.1	12.9*	6.7*	nt	26.6*	1.8*	3.3	2.9*	10.1	0.5	LXR ag=0.1;hcDAF12 ag=1.1
COc1ccc(S(=O)(=O)n2cccc2)cc1	2.0	-0.5	0.8	nt	-1.0	-1.2	nt	nt	nt	nt
N/C(=N\N=C\c1cccc(O)c1)c1nonc1N	-1.0	7.2*	13.5*	-0.8	20.4*	3.2*	14.9*	10.6*	16.9*	1.0	LXR ag=2.4;hcDAF12 ag=9.0*
CCCC(=O)Nc1ccc(-c2nc3cc(C)c(C)cc3o2)cc1	2.8	5.5*	5.4	2.3	13.3*	1.6*	14.4*	8.7*	16.4*	0.9
Cc1cc(C(=O)N/N=C/c2c[nH]c3ccccc23)cs1	0.5	0.3	4.2	0.6	7.8	0.8	nt	nt	nt	nt
CC(=O)c1ccc(NC(=O)NC2CCCCCCC2)cc1	2.6	11.9*	4.9	2.3	14.2*	-0.5	12.8*	7.4*	15.9*	0.6
COCCOC(=O)c1nccnc1C(=O)Nc1ccc(S(=O)(=O)N2CCOCC2)cc1	4.5	-0.3	-3.2	nt	-12.9	-2.7	nt	nt	nt	nt
CC(C)(C)NC(=O)C(c1ccc(F)cc1)N(Cc1ccco1)C(=O)c1csnn1 (stereo unspecified)	-0.2	0.3	-0.9	-0.6	-0.8	-0.8	nt	nt	nt	nt
O=C(NC(=S)Nc1cccc2cccnc12)c1ccccc1	2.1	-0.2	0.0	1.3	1.9	-0.8	nt	nt	nt	nt
N/C(=N\OC(=O)/C=C/c1ccccc1Cl)c1ccncc1	4.2	9.2*	6.8*	1.9	21.3*	0.0	11.0*	6.3*	16.4*	0.8	LXR ag=1.4;hcDAF12 ag=4.3
CC(C)c1ccc(NC(=O)c2csnn2)cc1	2.4	4.7*	4.9	0.3	13.5*	1.1*	12.2*	6.6*	13.1*	0.9
COCCN(CCOC)C(=O)c1sc2nc(-c3ccccc3)cn2c1C	2.0	0.2	0.9	-1.8	-0.3	-1.3	nt	nt	nt	nt
O=C(Cc1cc(=O)[nH]c(=O)[nH]1)NCc1ccccc1	-2.1	-0.2	-1.3	-0.8	-0.6	-1.0	nt	nt	nt	nt
CC(=O)Nc1ccc2c(c1)OCCOCCOc1cc(NC(C)=O)ccc1OCCOCCOCCO2	6.3	-0.9	-2.7	nt	-2.0	-0.3	nt	nt	nt	nt
CC(=O)n1cc(N(C(=O)CCl)c2ccc(C)cc2)c2ccccc21	-12.5	-2.0	-0.8	-5.3	-1.4	-2.0	nt	nt	nt	nt

Screening data from PubChem BioAssay.
